Assay [1] concerns Vero E6 infected with SARS-CoV-2. As to the kind of experiment: morphology score (similarity to uninfected cells); higher = more like uninfected cells. The settings on record: 24 h.
For assay [2] the test system is unchanged. Briefly: SARS-CoV-2 infection rate relative to infected DMSO; higher = more infection, active = 60 or less. The settings on record: 24 h.

As to `CCS(=O)(=O)N(Cc1cccnc1)c1cccc(-c2ccc(C#N)cc2)c1` (10 µM), the morphology score in assay [1] is 0.372. Further, the SARS-CoV-2 infection rate in assay [2] is 87% (inactive).

The compound `Nc1nc(N)c2nc(-c3cccc(O)c3)cnc2n1` (10 µM) had a morphology score in assay [1] of 0.242. Moreover, in assay [2], the SARS-CoV-2 infection rate is 101% (inactive).

For the compound `CCCN1CCCC[C@H]1C(=O)Nc1c(C)cccc1C` [ropivacaine] (10 µM), the morphology score in assay [1] was 0.0192. For the same compound, the SARS-CoV-2 infection rate in assay [2] was 104% (inactive).

In assay [1], `Cc1cc(O)c(C(=O)N[C@@H](C(=O)N[C@@H]2C(=O)N3C(C(=O)O)=C(CSc4nnnn4C)CS[C@H]23)c2ccc(O)cc2)cn1` [cefpiramide] (10 µM) gave a morphology score of 0.00194. In assay [2], the SARS-CoV-2 infection rate is 106% (inactive).

Turning to `CO[C@@H]1[C@@H](O[C@@H]2O[C@H](C)[C@@H](O[C@H]3C[C@@](C)(O)[C@@H](OC(=O)CC(C)C)[C@H](C)O3)[C@H](N(C)C)[C@H]2O)[C@@H](CC=O)C[C@@H](C)[C@@H](O)/C=C/C=C/C[C@@H](C)OC(=O)C[C@H]1OC(C)=O` [josamycin] (10 µM), in assay [1], the morphology score is -0.0313. In addition, the SARS-CoV-2 infection rate in assay [2] was 113% (inactive).

Regarding `O=C1NCCN1c1ncc([N+](=O)[O-])s1` [niridazole] (10 µM), the morphology score in assay [1] came out at 0.233. Besides, the SARS-CoV-2 infection rate in assay [2] was 95% (inactive).

In assay [1], `O=[N+]([O-])c1cc(Cl)ccc1S(=O)(=O)N1CCN(Cc2ccccc2)CC1` (10 µM) displayed a morphology score of -0.0654. Also, the SARS-CoV-2 infection rate in assay [2] was 112% (inactive).

`CC(=O)c1c(O)cc(C)oc1=O` [dehydroacetic-acid] (10 µM) came in with a morphology score in assay [1] of 0.121. Also, the SARS-CoV-2 infection rate in assay [2] is 93.5% (inactive).

For `CN(C)CCC(c1ccc(Br)cc1)c1ccccn1` (centres undefined) [brompheniramine] (10 µM), the morphology score in assay [1] is -0.0213. Also, the SARS-CoV-2 infection rate in assay [2] is 106% (inactive).

As to `CC(C)C[C@H](CN)CC(=O)O` (10 µM), the morphology score in assay [1] was -0.0821. Also, in assay [2], the SARS-CoV-2 infection rate was 106% (inactive).

In assay [1], `O=C(Nc1ncc(SCCN2CCCC2)s1)[C@]1(c2ccc(S(=O)(=O)C3CC3)cc2)C[C@H]1C1CCCCC1` (10 µM) registered a morphology score of 0.767. Besides, the SARS-CoV-2 infection rate in assay [2] was 17% (active).

With `CN1CCN(c2c(F)cc3c(=O)c(C(=O)O)cn(CCF)c3c2F)CC1` [fleroxacin] (10 µM), the morphology score in assay [1] is -0.043. For the same compound, the SARS-CoV-2 infection rate in assay [2] was 115% (inactive).

`CCCc1nc(C)c2c(=O)nc(-c3cc(S(=O)(=O)N4CCN(CC)CC4)ccc3OCC)[nH]n12` [vardenafil] (10 µM) showed a morphology score in assay [1] of 0.227. In assay [2], the SARS-CoV-2 infection rate is 97.5% (inactive).

Compound `O=C(O[C@@H]1Cc2c(O)cc(O)cc2O[C@@H]1c1ccc(O)c(O)c1)c1cc(O)c(O)c(O)c1` [epicatechin-gallate-(-)] (10 µM) yielded a morphology score in assay [1] of 0.106. For the same compound, in assay [2], the SARS-CoV-2 infection rate is 100% (inactive).

`NCC1CC(=O)N(Cc2ccccc2)C1` (centres undefined) [nebracetam] (10 µM) came in with a morphology score in assay [1] of 0.0779. Also, the SARS-CoV-2 infection rate in assay [2] is 102% (inactive).

`C/C=C1\NC(=O)[C@H]2CSSCC/C=C/[C@H](CC(=O)N[C@H](C(C)C)C(=O)N2)OC(=O)[C@H](C(C)C)NC1=O` [romidepsin] (10 µM): the morphology score in assay [1] was -0.211. Further, in assay [2], the SARS-CoV-2 infection rate was 114% (inactive).

In assay [1], `O=C(O)c1ccccc1Nc1cccc(OCc2ccc3ccccc3n2)c1` (10 µM) came in with a morphology score of 0.0319. Further, the SARS-CoV-2 infection rate in assay [2] is 95.5% (inactive).

`CN(C)CCOC(=O)COc1ccc(Cl)cc1` [meclofenoxate] (10 µM): the morphology score in assay [1] is -0.0664. Moreover, the SARS-CoV-2 infection rate in assay [2] was 90.5% (inactive).

As to `Cc1ccc(-n2sc(=O)n(Cc3ccc(F)cc3)c2=O)cc1` (10 µM), the morphology score in assay [1] was found to be 0.218. In assay [2], the SARS-CoV-2 infection rate is 96% (inactive).

Turning to `Cc1cc(C(=O)Nc2nc3cccc(Cl)c3n2[C@@H]2CCCCN(C(=O)/C=C/CN(C)C)C2)ccn1` (0.833333 µM), the morphology score in assay [1] is -0.2. Further, the SARS-CoV-2 infection rate in assay [2] is 110% (inactive).

For the compound `OCCN1C[C@H](O)[C@@H](O)[C@H](O)[C@H]1CO` [miglitol] (10 µM), in assay [1], the morphology score is 0.11. Further, the SARS-CoV-2 infection rate in assay [2] was 106% (inactive).

With `COc1cc(OC)c(/C=C/S(=O)(=O)Cc2ccc(OC)c(OP(=O)(O)O)c2)c(OC)c1` [briciclib] (0.833333 µM), the morphology score in assay [1] was -0.0884. Further, the SARS-CoV-2 infection rate in assay [2] was 92% (inactive).

With `NC(=O)[C@@H]1CC[C@@H]2CN1C(=O)N2OS(=O)(=O)O` [avibactam] (10 µM), the morphology score in assay [1] is 0.0638. Further, the SARS-CoV-2 infection rate in assay [2] is 108% (inactive).

In assay [1], `Cc1c(F)cc(C(=O)NC2CC2)cc1-c1ccc(C(=O)NCC(C)(C)C)cn1` [losmapimod] (10 µM) had a morphology score of 0.0455. Further, the SARS-CoV-2 infection rate in assay [2] is 98.5% (inactive).

In the case of `O=c1oc2cc(O)ccc2s1` [tioxolone] (10 µM), the morphology score in assay [1] was 0.0494. In assay [2], the SARS-CoV-2 infection rate was 104% (inactive).

`Cc1nc(Nc2ncc(C(=O)Nc3c(C)cccc3Cl)s2)cc(N2CCN(CCO)CC2)n1` [dasatinib] (0.833333 µM) yielded a morphology score in assay [1] of -0.0371. Further, the SARS-CoV-2 infection rate in assay [2] is 95.5% (inactive).

In assay [1], `Nc1nc(F)nc2c1ncn2[C@@H]1O[C@H](CO)[C@@H](O)[C@@H]1O` [fludarabine] (10 µM) displayed a morphology score of -0.0436. Besides, the SARS-CoV-2 infection rate in assay [2] was 107% (inactive).

The record behind these values is the supplement of paper PMC13380429.
